Test results from PubChem BioAssay AID652054 (National Center for Advancing Translational Sciences (NCATS), 2013).
Out of some 360,000 compounds screened, about 9,100 (2.5%) were called active. About 4% were inconclusive and are not listed. Rule as the data show it: active = max response below about -50%; inconclusive = no clear call, values can overlap the other calls; inactive = above that. The entries come from a sample that favours actives as a whole.

Biological target: D(3) dopamine receptor (Homo sapiens) (UniProt P35462)
Sequence (P35462 whole entry, looked up): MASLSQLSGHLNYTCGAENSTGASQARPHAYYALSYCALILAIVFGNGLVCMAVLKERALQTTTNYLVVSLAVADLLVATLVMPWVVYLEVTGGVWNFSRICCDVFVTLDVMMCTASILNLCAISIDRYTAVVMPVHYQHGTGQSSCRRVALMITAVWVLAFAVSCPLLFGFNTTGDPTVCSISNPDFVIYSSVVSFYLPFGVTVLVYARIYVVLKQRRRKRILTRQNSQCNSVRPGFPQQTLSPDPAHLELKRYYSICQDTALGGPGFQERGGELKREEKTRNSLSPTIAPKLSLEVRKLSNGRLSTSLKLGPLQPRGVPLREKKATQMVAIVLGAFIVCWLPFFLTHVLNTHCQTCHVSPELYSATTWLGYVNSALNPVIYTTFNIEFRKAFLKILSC
Experiment: qHTS of D3 Dopamine Receptor Antagonist: qHTS
Settings: D3R cells, DiscoveRx beta-arrestin luminescence, antagonist mode; hits give low values
Method in brief: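 Cells plated overnight at 1500 cells/well, then exposed to library compounds with dopamine controls for 90 minutes at 37 degrees C. DiscoveRx reagent added for 30–60 minutes at room temperature; luminescence read, quantitative HTS format.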
% is scaled to controls: 0 for no effect and ±100 for the full control effect.

Max response, negative = inhibition, inactive:
CCOC(=O)[C@]12CCCC=C1N(CCC1=CCCCC1)C(=O)[C@H](CC(=O)N1CCCCC1)C2 6.86%
COc1ccc([C@H]2CC(=O)C[C@@H](CCn3cc(CC4CCCC4)nn3)O2)cc1 5.27%
Cc1ccccc1OCC(=O)Nc1ccc(N2CCN(C(=O)C(C)C)CC2)c(Cl)c1 26.3%
N#Cc1ccc(C(C(=O)NCc2ccccc2)n2c(=O)c(-c3ccco3)nc3ccccc32)cc1 (stereo not drawn) -4.27%
CCOC(=O)C1=CC[C@@H](c2ccccc2)N(S(=O)(=O)c2ccc(C)cc2)[C@H]1c1ccc(CC)cc1 4.64%
CCC(C)(C)n1nnnc1C(c1cccs1)N1CCN(c2nc3ccccc3s2)CC1 (stereo not drawn) -16.1%
O=C(NCc1nnnn1-c1ccc(Cl)cc1)c1ccc([N+](=O)[O-])o1 10.2%
COC(=O)[C@]12CCCCC=C1N(Cc1ccco1)C(=O)[C@H](CC(=O)NCCCCc1ccccc1)C2 -9.24%
COc1ccc(CN2C(=O)C(CC(=O)NCCCCc3ccccc3)CC(C(=O)N3CCOCC3)=C2C)cc1 (stereo not drawn) 17.9%
CC(=O)Nc1cccc(-c2cc(NC(C)=O)c3ncc(-c4ccccc4)n3c2)c1 10.2%
COC(=O)c1ccc(CN2C(=O)C(Cc3ccccc3)ON=C2c2ncccc2C)o1 (stereo not drawn) 14.2%
COc1cc(C(=O)NCC(c2ccco2)N2CCCC2)ccc1OCc1ccccc1 (stereo not drawn) 4.86%
CCOc1ccc(C(=O)Nc2nccs2)cc1[N+](=O)[O-] 2.71%
Cc1ccc(C(=O)OCC(=O)NCc2ccc3c(c2)OCO3)s1 5.99%
Cc1nc(C(F)(F)F)ccc1C(=O)N1CCC1(C)C(=O)NS(=O)(=O)c1ccc(F)cc1F (stereo not drawn) 19.8%
O=c1[nH]c(CSc2ncc(-c3ccc(F)cc3)n2Cc2ccco2)nc2ccccc12 11.8%
O=[N+]([O-])c1ccc(CN2CC(N3CCC(c4ccccc4)CC3)CS2(=O)=O)cc1 (stereo not drawn) -23.6%
COc1ccc(S(=O)(=O)N2CCCCC2)cc1C(=O)NC1CCS(=O)(=O)C1 (stereo not drawn) 22%
CC(C(=O)O)n1cnc2sc3c(c2c1=O)CCCC3 (stereo not drawn) 20%
CN1CCN(CCNC(=O)Nc2ccc([N+](=O)[O-])cc2)CC1 -6.94%
CC(NS(=O)(=O)c1ccc(Cl)cc1)C(=O)Nc1ccc2c(c1)OCCO2 (stereo not drawn) -3.02%
CC(C)(C)N1C(=O)c2c(C(=O)OCc3ccccc3)[nH]c(-c3ccccc3)c2C1=O -3.03%
CCOC(=O)C1CCN(S(=O)(=O)c2cc(F)ccc2OC)CC1 2.14%
COc1ccc(S(=O)(=O)N2CCC(C(=O)NCCC(=O)NCCc3cccc(F)c3)CC2)cc1 9.47%
CC1CN(C(=O)CCC(=O)NC2CCN(Cc3ccccc3)CC2)c2ccccc2O1 (stereo not drawn) -13.6%
COc1ccc(C(=O)NCCNc2ccc([N+](=O)[O-])cn2)cc1 -27.5%
C[C@@H]1CN([C@@H](C)CO)C(=O)c2cc(Br)cnc2O[C@H]1CN(C)Cc1ccc(-c2ccccc2)cc1 24.5%
Cc1ccc(S(=O)(=O)N2CCOCC2)cc1NC(=O)c1ccncc1 -9.56%
COCOCCn1cc(CN2CCS(=O)(=O)N(Cc3ccc(-c4ccccc4)cc3)C(CC(C)C)C2=O)nn1 (stereo not drawn) 13%
O=C(NCCN1CCOCC1)C1CCN(S(=O)(=O)c2ccccc2)CC1 31.8%
Cc1nc2ccccn2c(=O)c1NC(=O)c1ccc(Br)o1 0%
Cc1ccccc1-c1nc(NC(C)C)nc2cc(-c3ccccc3)sc12 21.7%
CC(=O)c1cccc(-c2cnc3c(NC=O)cc(-c4ccc(N(C)C)cc4)cn23)c1 4.39%
Cc1ccc(NC(=O)C2CCCN2S(=O)(=O)c2cccc3cccnc23)c(C)c1 (stereo not drawn) 9.44%
CCOc1cc(/C=N/NC(=O)c2c(C)nc3ccc(Cl)cn23)ccc1O -5.49%
COc1ccc(NC(=O)C2Cc3c(-c4ccc(Cl)cc4)ccnc3O2)cc1 (stereo not drawn) 28.4%
CC=CCn1c(SCCCc2ccccc2)nc2c1c(=O)[nH]c(=O)n2C 41.3%
CCc1nc2c(OCCC3CCCCC3)cccn2c1N(C)C(=O)c1ccco1 -17.4%
O=C(Nc1cc(Br)ccc1F)c1nc[nH]c1C(=O)NCc1ccccc1 -14.4%
CC(C)Nc1nc(NCCOc2ccccc2Cl)c2sccc2n1 0%
CCN(CC(=O)Nc1ccc(NC(C)=O)cc1)C(=O)C1CC(=O)N(c2ccc3c(c2)OCCO3)C1 (stereo not drawn) 19%
CC(C)(C)S(=O)N1Cc2cc(C(=O)NCCCN3CCOCC3)nc(-c3cccc(-c4cc5ccccc5o4)c3)c2[C@H]1CCO (stereo partly drawn) 9.3%
O=C(COc1ccccc1[N+](=O)[O-])NC1CC1 16.3%
O=C(c1ccc(Br)o1)N1CCN(CCOc2ccccc2)CC1 27.8%
Cc1cccc(N(CC(=O)N2CCCC2)S(C)(=O)=O)c1C -2.72%
Cc1cc(C)n2c(NCc3ccccc3)c(CC(C)C)nc2n1 5.03%

Max response, negative = inhibition, active:
COc1ccc(-c2ccc(C(=O)NCCN3CCOCC3)c3occc23)c(C)c1 -78.2%
Fc1ccccc1CCNc1nnnn1-c1ccccc1 -77.8%
O=C1C2CCCN2C(=O)N1CCCCN1CCN(c2cccc(C(F)(F)F)c2)CC1 (stereo not drawn) -115%
Cc1nc2ccc(C(=O)N/N=C/c3ccc(O)cc3)cc2[nH]1 -78.1%
Cn1c(C(=O)NCCN2CCc3ccccc3C2)cc2c(=O)[nH]c3ccccc3c21 -59.2%
CCOC(=O)c1[nH]c2ccc(OC)cc2c1NC(=O)CCN1CCN(Cc2ccccc2)CC1 -54.8%
O=[N+]([O-])c1ccccc1/C=C/CN1CCCC(CO)C1 (stereo not drawn) -76%
COc1ccc(CNC(=O)CN2CCC(n3nnc4cc(F)ccc43)CC2)cc1 -83.8%
CC1CN(C(=O)CCC(=O)NCCCN2CCC(Cc3ccccc3)CC2)c2cc(Cl)ccc2O1 (stereo not drawn) -69.6%
CC(=O)Nc1sc2c(c1C(c1cccc(F)c1)N1CCN(CCO)CC1)CCCC2 (stereo not drawn) -60.6%
Cc1cc(=O)oc2cc(NC(=O)C3CC(=O)N(Cc4ccccc4)C3)ccc12 (stereo not drawn) -60.6%
CCOC(=O)NCc1ccc2c(c1)OCO2 -52.8%
